# From paper PMC4336329 (PLoS ONE, 2015)
# Out of some 310,000 compounds screened, about 14,000 (4.5%) showed an effect of 50% or more. The effect is printed as a negative number. For the sample, strong results were picked, then their nearest neighbours and some compounds at random.
# Target: human ether-à-go-go-related gene (hERG) potassium channel (human, UniProt Q12809)
# Test: primary screen, population patch clamp on CHO cells stably expressing hERG; higher = less effect of the substance
# 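Also: peak tail current of the secondary pulse compared with the same well before compound.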
# human ether-à-go-go-related gene (hERG) potassium channel, sequence (Q12809 whole entry, looked up): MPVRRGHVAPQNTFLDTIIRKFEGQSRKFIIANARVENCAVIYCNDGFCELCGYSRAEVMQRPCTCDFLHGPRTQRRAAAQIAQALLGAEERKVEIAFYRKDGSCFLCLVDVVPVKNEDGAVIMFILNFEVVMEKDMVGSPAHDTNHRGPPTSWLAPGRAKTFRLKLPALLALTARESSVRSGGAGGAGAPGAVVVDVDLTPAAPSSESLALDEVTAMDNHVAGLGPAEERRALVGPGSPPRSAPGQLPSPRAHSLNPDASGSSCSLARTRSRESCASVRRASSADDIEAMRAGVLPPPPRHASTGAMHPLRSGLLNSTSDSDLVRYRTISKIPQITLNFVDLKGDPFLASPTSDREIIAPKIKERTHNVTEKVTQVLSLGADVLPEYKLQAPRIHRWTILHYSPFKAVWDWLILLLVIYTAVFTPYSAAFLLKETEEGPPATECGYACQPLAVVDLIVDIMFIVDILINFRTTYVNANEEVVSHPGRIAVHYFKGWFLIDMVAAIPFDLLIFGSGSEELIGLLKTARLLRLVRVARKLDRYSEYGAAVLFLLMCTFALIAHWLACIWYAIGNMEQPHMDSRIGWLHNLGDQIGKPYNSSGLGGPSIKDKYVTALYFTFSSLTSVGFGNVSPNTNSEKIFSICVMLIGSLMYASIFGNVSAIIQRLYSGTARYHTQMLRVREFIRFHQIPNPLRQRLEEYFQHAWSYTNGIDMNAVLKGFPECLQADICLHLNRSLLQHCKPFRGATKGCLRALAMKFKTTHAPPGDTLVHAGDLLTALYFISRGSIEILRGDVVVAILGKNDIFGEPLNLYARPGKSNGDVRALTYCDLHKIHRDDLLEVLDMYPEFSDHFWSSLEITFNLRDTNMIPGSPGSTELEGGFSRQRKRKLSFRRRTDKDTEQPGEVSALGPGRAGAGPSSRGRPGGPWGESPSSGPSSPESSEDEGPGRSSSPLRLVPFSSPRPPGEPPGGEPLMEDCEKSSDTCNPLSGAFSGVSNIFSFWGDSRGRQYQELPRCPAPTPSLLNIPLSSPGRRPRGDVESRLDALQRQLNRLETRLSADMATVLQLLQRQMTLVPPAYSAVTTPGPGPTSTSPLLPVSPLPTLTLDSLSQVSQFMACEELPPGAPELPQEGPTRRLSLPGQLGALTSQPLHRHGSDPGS
row,Structure (SMILES),"hERG current change (%, negative = inhibition) at 10uM"
1,CCOC(=O)c1c(NC(=O)CSc2nnc(Cc3ccccc3)o2)sc(C(C)=O)c1C,-64.8%
2,Cc1cc(N2CCN(c3ccccn3)CC2)n2cc(-c3ccccc3)nc2n1,-72.3%
3,CCc1ccc(-c2nc(CS(=O)CC(=O)NC3CCCCCC3)c(C)o2)cc1 (stereo not shown),-7.44%
4,CC(C)c1ccc(NC(=O)C(c2ccccc2)N2CCN(C(=O)c3ccco3)CC2)cc1 (stereo not shown),-69.8%
5,COCCCn1c(SCC(=O)NC2CCCCC2)nc2ccccc2c1=O,-16.9%
6,CCCCOc1ccc(S(=O)(=O)n2c(C)nc3ccccc32)cc1,0.0246%
7,C=CCNC(=O)C1CCN(c2nc(C)cc(-c3ccccc3)n2)CC1,-51.3%
8,CCOC(=O)c1c(NC(=O)c2ccco2)n(C2CCCCC2)c2nc3ccccc3nc12,-35.6%
9,COc1ccc(NC(=O)CSc2nc3c([nH]c4ccccc43)c(=O)n2C)c(OC)c1,19%
10,CCOc1ccc2nc(N3CCC(C(=O)N4CCC5(CC4)OCCO5)CC3)sc2c1,-8.46%
11,CCn1c(COc2ccc(OC)cc2)nc2ccccc21,-19.8%
12,CN(C1CCCC1)C1CCN(C(=O)CNC(=O)/C=C/c2ccccc2)CC1,-53.8%
13,CCCCN(C)C(=O)C1CCN(c2ccc(S(=O)(=O)N3CCOCC3)cc2[N+](=O)[O-])CC1,-53.9%
14,Cc1cc(N2CCN(c3ccc(F)cc3)CC2)nc(-c2ccccc2)n1,-13.7%
15,O=C(O)c1ccc(NS(=O)(=O)c2ccc3c(c2)C(=O)c2ccccc2C3=O)cc1,18.5%
16,COc1ccc(C2Nc3ccccc3C(=O)N2Cc2ccccc2)cc1Cn1nnc2ccccc21 (stereo not shown),-25.1%
17,COC(=O)N/N=C\c1cc(Br)ccc1OCc1ccccc1,-6.55%
18,CCN(CCCNC(=O)c1c(C)cc(=O)oc1C)c1ccccc1,-52.7%
19,COc1ccc(-c2nc(C#N)c(N3CCN(C(=O)c4ccco4)CC3)o2)cc1OC,0.504%
20,COc1ccc(C(=O)NC2=C(C#N)CCC2)cc1OC,9.08%
21,COCCNC(=O)C(c1cccc(OC)c1)N(C(=O)Cn1nnc2ccccc21)c1cccnc1 (stereo not shown),7.66%
22,COc1ccccc1-n1c(CCC(=O)O)ccc1-c1ccccc1,-12.9%

row,Structure (SMILES),"hERG current change (%, negative = inhibition) at 10uM"
1,C/C=C\C=C\C(=O)N1CC2(CC(c3cccc(NC(=O)CC(c4ccccc4)c4ccccc4)c3)=NO2)C[C@H]1C(N)=O (stereo partly shown),0.883%
2,CCN1C(=O)/C(=C\C=C2/C=CC=CN2CC)SC1=S,-5.68%
3,COc1ccc(CCC(C)NCC2CCCCC2)cc1 (stereo not shown),-14.9%
4,Cc1ccc(C(C(=O)NC2CCCCC2)N(C(=O)CCCC(=O)Nc2ccccn2)c2ccc3c(c2)OCCO3)cc1 (stereo not shown),-3.99%
5,O=C(CN1CCCC1)Nc1cc(C(F)(F)F)ccc1Cl,2.22%
6,O=C(/C=C/c1ccc(F)cc1)N1CCN(c2ncccn2)CC1,12.1%
7,O=C(COc1ccccc1Cl)Nc1ccc(CN2CCCCC2)cc1,-33.7%
8,COc1ccc(Nc2nnc(Cc3ccncc3)c3ccccc23)c(OC)c1,-72.7%
9,CNC(=O)c1ccccc1Sc1ccccc1CO,27.9%
10,CCCn1c(N)c(N(CCOC)C(=O)c2cccc(S(=O)(=O)N3CCCc4ccccc43)c2)c(=O)[nH]c1=O,3.29%
11,CSCCC(NC(=O)COc1ccccc1)C(=O)N1CC(C)CC(C)C1 (stereo not shown),-41.4%
12,COCc1nnc(NC(=O)c2ccc(S(=O)(=O)N(CC(C)C)CC(C)C)cc2)o1,-7.19%
13,COC(=O)CSc1nnc(SCc2ccccc2)s1,7.89%
14,C/C(CC(=O)N(C(C)C)C(C)C)=N\NC(=O)COc1ccc(Cl)cc1Cl,-22.6%
15,CCOC(=O)c1cnc2c(C)cccc2c1NCCc1ccc(OC)c(OC)c1,-66.9%
16,CCOC(=O)C1CCN(Cc2nc(-c3ccc(OC)c(OC)c3)no2)CC1,2.83%
17,CN(C)S(=O)(=O)c1cccc(-c2csc(=Nc3ccccc3)n2CCCN2CCOCC2)c1,-26.5%
18,O=C(CC1SC(=Nc2ccc3c(c2)OCCO3)NC1=O)Nc1ccc(F)cc1F (stereo not shown),8.62%
19,CN1CCN(C(=O)c2ccc(Cl)cc2)CC1,8.8%
20,CC(=O)N1CCCN(Cc2cn(-c3cccc(C)c3)nc2-c2cccc(F)c2)CC1,-16.9%
21,CCCC(=O)Nc1cccc(NC(=O)c2ccc([N+](=O)[O-])cc2Cl)c1,-14.5%
22,CCOC(=O)C1(CC2CC2)CCN(C(=O)c2cc(OC)nc3ccccc23)CC1,-12.9%

row,Structure (SMILES),"hERG current change (%, negative = inhibition) at 10uM"
1,O=C(CCCc1nc2ccccc2s1)N1CCN(c2ccccc2F)CC1,-31.3%
2,Cc1cc2cc(OCc3ccccc3)ccc2n1C,18%
3,OCC[C@@H]1C[C@@H](O)[C@H](O)[C@@]2(Cc3ccccc3CCO2)O1,11%
4,CC(C)CNC(=S)NC(=O)c1csc([N+](=O)[O-])c1,9.85%
5,Cc1cc(/C=C(/C#N)c2nc3ccccc3[nH]2)c(C)n1-c1ccccc1C(=O)O,15.8%
6,CC(=O)Nc1nc(COc2ccccc2)cs1,-4.04%
7,COc1ccc(-c2c(S(=O)(=O)c3ccccc3)cnn2-c2ccccc2)cc1,-2.43%
8,O=C(O)C(=O)O.c1ccc(CNC2=NCCCC2)cc1,1.76%
9,CCOc1ccc(OCC)c(S(=O)(=O)N2CCCCC2C)c1 (stereo not shown),-52.2%
10,Fc1cccc(-c2oncc2-c2nnnn2-c2ccc(Cl)cc2)c1,-13.9%
11,COC(=O)c1ccc(N2CCN(CC(=O)c3ccc(-c4ccccc4)cc3)CC2)c([N+](=O)[O-])c1,8.75%
12,CCn1cc(CN2CCCC(C(=O)Nc3cccc(-c4cc5ccccc5[nH]4)c3)C2)c(C)n1 (stereo not shown),-14.4%
13,CC(=O)Nc1ccc(S(=O)(=O)NCc2ccc(C(=O)NCCCN3CCC(C)CC3)cc2)cc1,19.7%
14,COC(=O)C1CCN(C(=O)COC(=O)c2oc3ccc(OC)cc3c2C)CC1,-17.3%
15,O=C(NC1CC2CCC(C1)N2Cc1ccccc1)c1cccc(F)c1 (stereo not shown),-60.5%
16,CC(C)n1cc(CN2CCCC(C(=O)Nc3cccc(-c4cc5ccccc5[nH]4)c3)C2)cn1 (stereo not shown),-46.3%
17,CCOC(=O)c1c(NC(=O)c2cccc(N3C(=O)CCC3=O)c2)sc(C)c1C,5.4%
18,CCN(CC)S(=O)(=O)c1cccc(-c2nnc(SCC(=O)NC3CCCC3)n2N)c1,19%
19,CN(CC(=O)Nc1ccccc1Cl)C(=O)COC(=O)c1ccc(C(F)(F)F)cc1,-9.53%
20,COc1ccc(Nc2c3c(nc4ccc(C)cc24)CCC3)cc1.Cl,-78.3%
21,CC(=O)Nc1cc(NC(C)=O)cc(-c2nc3ccccc3[nH]2)c1,3.84%
22,CC1CCCN(c2nc3c(c(=O)n(C)c(=O)n3C)n2Cc2ccccc2)C1 (stereo not shown),-40.9%

row,Structure (SMILES),"hERG current change (%, negative = inhibition) at 10uM"
1,CC1CC(C)CN(C(=O)c2cc(S(=O)(=O)N3CCCCC3)ccc2Cl)C1 (stereo not shown),-37.7%
2,Cc1ccc(Cn2c(SCCN3CCCCC3)nc3c2c(=O)n(C)c(=O)n3C)cc1,-75.4%
3,COc1ccc(OCC(=O)Nc2nnc(C)s2)cc1,9.71%
4,CCOc1ccc(S(=O)(=O)N2CCN(C(=O)c3cccnc3)CC2)cc1,-29.3%
5,CN1CC(=O)NC1=NC(=O)C12CC3CC(CC(C3)C1)C2,-8.73%
6,Cc1cccc2sc(N(CCCN(C)C)C(=O)c3cc4ccccc4oc3=O)nc12.Cl,-54.6%
7,COc1ccc(CNC(=S)Nc2ccccc2)cc1,7.34%
8,COC(=O)CN1C(=O)Nc2ccc(C)cc2C1c1ccccc1 (stereo not shown),14.3%
9,Cc1cc(CNC(=O)COc2ccc(C)c(C)c2)c2ccccc2n1,2.15%
10,O=C(Nc1c(F)cccc1F)c1cnc(N2CCN(c3ccccn3)CC2)c2ccccc12,-4.56%
11,CCOC(=O)Cc1cc(=O)n2[nH]cc(-c3cccc(Br)c3)c2n1,35.6%
12,O=C(CC(CC(=O)c1ccccc1)c1ccccc1)c1ccccc1,0.181%
13,COc1ccc(OC)c(C(=O)Cn2nnc3ccccc3c2=O)c1,9.14%
14,CN(C(=O)CC1C(=O)NCCN1Cc1ccc(F)cc1Cl)C1CCCCC1 (stereo not shown),-2.68%
15,Cc1c(Cl)cccc1NC(=O)CN1CCC(NC(=O)C2CCCCC2)CC1,-0.0286%
16,Cc1cc(Cl)cc(Br)c1OCCNCC(C)O (stereo not shown),-18.7%
17,CCN(CC)CCCn1c2c(c(SCC(=O)Nc3ccc(OC(F)(F)F)cc3)nc1=O)CCC2,-67.7%
18,COc1ccc(CNC(=O)[C@H](C)NC(=O)C2CCN(C(=O)[C@@H](N)CCSC)CC2)cc1,5.47%
19,CCOC(=O)N1CCN(CC(=O)Nc2ccc(F)c(F)c2F)CC1,7.7%
20,Cc1cccc(C(=S)N2CCOCC2)n1,5.42%
21,COC(=O)C1=C(c2ccccc2OCc2ccccc2)C[C@@H]2CC[C@H]1N2C(=O)NCc1ccc(N(C)C)cc1,10.9%
22,COc1ccc(CCN2CCCC(CN(C)Cc3cc(OC)c(OC)c(OC)c3)C2)cc1 (stereo not shown),-51.6%
